Results taken from the supplement of paper PMC11732987, “Enantioselective OTUD7B fragment discovery through chemoproteomics screening and high-throughput optimisation” (Communications Chemistry, 2025).

Columns and labels:
Assay in all cases: log2 ratio of Biotin-Ahx-Ub-VS probe labelling (fragment/DMSO); higher = less target engagement (more negative = stronger competition), active = hit call of the paper (q ≤ 0.05, log2 ratio ≤ -1)
Conditions in all cases: compound concentration: 200 uM; treatment time: 3 h
USP34 = USP34 (UniProt Q70CQ2)
How it was run: (§1)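 HEK293T lysate (495 µg per sample, in Tris/CHAPS/IGEPAL buffer with protease inhibitors) was treated in triplicate with fragment at 200 µM or with DMSO for 3 h. It was then treated with Biotin-Ahx-Ub-VS (0.5 µM final) for 1 h. Labelled DUBs were NeutrAvidin-enriched, digested with LysC and trypsin, and run by diaPASEF LC-MS/MS. Spectronaut label-free quantities were global-median-normalised. Values are average log2 ratios fragment/DMSO by unpaired t-test, using proteins with ≥2 unique peptides.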

USP36 = target: T1, USP36 (UniProt Q9P275)
T1 sequence (whole entry): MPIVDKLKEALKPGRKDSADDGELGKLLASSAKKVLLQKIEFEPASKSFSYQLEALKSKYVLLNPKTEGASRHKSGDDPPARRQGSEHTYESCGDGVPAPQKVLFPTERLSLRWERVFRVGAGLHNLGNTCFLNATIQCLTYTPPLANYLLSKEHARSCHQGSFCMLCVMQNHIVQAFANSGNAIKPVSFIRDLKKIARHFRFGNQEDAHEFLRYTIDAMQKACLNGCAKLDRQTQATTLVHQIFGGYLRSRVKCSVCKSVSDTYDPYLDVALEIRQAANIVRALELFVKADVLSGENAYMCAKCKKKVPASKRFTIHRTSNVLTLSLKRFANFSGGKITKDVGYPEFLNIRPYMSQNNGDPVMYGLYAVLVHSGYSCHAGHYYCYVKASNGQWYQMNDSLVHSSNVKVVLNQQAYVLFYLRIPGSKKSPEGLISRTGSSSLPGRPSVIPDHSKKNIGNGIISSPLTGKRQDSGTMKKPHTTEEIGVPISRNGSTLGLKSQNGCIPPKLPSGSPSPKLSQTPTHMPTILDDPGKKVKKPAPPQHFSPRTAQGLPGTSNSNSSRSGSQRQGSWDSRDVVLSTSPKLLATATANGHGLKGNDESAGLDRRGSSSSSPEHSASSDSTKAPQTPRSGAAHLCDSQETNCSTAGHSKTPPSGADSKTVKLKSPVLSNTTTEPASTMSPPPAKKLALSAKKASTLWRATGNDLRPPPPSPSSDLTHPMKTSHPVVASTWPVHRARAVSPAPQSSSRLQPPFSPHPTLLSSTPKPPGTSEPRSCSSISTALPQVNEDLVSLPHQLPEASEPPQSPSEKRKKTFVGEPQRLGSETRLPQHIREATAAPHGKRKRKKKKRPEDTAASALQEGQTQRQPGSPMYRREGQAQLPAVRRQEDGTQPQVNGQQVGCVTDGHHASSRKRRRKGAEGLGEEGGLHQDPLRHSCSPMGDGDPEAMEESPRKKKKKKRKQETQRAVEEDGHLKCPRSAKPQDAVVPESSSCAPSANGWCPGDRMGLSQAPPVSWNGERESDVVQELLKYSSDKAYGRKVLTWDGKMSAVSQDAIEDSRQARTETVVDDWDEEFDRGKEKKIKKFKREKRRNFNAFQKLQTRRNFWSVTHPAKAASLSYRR
How it was run: as §1

USP38 = target: T2, USP38 (UniProt Q8NB14)
T2 sequence (whole entry): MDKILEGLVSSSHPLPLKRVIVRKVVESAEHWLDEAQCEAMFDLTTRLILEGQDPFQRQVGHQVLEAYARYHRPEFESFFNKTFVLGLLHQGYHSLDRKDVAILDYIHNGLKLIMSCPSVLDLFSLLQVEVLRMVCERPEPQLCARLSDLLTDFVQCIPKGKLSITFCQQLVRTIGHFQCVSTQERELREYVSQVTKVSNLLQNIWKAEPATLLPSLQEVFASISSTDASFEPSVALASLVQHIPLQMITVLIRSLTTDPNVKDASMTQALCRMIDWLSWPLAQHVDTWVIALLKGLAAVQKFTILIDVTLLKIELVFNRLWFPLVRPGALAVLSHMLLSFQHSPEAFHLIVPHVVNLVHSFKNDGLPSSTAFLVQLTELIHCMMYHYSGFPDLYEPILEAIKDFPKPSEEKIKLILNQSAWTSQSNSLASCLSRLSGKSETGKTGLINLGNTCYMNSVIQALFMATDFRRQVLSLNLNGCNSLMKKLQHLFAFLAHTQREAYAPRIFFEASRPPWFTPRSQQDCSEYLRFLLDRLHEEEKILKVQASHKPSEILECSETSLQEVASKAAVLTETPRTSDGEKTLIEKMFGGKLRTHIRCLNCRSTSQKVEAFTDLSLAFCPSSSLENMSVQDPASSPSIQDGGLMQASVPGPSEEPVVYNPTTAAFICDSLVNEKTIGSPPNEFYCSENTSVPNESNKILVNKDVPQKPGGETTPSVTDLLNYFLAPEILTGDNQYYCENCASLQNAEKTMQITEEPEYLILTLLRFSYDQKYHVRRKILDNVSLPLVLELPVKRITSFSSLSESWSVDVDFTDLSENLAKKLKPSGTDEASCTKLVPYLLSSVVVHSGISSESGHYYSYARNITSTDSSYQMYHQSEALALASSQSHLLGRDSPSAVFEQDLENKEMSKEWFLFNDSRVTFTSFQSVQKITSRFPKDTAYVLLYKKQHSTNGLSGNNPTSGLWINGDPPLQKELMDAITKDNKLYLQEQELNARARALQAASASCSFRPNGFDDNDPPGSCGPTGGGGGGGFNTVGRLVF
How it was run: as §1

USP39 = target: T3, USP39 (UniProt Q53GS9)
T3 sequence (whole entry): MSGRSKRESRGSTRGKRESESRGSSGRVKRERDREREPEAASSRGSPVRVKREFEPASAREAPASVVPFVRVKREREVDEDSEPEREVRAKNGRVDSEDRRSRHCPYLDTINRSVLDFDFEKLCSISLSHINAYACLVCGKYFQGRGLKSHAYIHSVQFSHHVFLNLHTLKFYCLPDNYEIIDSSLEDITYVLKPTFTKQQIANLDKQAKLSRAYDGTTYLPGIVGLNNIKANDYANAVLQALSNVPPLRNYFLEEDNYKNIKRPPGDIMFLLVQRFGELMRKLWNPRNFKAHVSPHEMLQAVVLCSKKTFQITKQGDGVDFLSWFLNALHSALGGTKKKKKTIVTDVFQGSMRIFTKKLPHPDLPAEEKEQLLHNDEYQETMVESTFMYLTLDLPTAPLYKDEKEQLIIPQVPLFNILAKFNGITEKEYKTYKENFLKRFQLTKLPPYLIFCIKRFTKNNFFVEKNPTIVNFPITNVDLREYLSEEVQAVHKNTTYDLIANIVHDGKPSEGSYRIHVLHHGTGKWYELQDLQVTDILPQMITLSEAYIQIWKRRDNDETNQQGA
How it was run: as §1

USP4 = target: T4, USP4 (UniProt Q13107)
T4 sequence (whole entry): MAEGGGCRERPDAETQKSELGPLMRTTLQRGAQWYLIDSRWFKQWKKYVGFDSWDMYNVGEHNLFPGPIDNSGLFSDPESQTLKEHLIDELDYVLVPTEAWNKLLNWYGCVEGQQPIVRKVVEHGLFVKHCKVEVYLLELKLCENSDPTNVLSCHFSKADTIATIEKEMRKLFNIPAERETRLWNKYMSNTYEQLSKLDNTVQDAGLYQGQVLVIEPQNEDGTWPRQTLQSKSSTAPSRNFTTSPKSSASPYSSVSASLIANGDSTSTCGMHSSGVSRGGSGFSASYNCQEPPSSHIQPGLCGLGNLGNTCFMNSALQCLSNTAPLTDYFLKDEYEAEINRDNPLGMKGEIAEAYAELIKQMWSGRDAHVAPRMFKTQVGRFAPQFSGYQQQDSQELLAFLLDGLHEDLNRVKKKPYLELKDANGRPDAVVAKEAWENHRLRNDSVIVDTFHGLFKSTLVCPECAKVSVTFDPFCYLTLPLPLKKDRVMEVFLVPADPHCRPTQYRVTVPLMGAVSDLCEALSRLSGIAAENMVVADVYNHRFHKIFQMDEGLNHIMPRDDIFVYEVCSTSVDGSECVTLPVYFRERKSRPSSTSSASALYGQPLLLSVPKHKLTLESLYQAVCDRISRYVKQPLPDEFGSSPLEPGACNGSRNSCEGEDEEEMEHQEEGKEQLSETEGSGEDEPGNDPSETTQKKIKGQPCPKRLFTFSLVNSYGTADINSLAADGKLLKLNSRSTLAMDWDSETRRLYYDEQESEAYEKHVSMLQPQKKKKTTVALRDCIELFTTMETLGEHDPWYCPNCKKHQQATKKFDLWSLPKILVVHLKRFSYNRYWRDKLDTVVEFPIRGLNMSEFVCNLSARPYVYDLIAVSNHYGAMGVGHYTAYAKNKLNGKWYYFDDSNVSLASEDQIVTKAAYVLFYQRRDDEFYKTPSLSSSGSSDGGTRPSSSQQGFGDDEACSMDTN
How it was run: as §1

Measured: log2 ratio of Biotin-Ahx-Ub-VS probe labelling

Sequence of USP34 (Q70CQ2 whole entry, the tested form may be a part): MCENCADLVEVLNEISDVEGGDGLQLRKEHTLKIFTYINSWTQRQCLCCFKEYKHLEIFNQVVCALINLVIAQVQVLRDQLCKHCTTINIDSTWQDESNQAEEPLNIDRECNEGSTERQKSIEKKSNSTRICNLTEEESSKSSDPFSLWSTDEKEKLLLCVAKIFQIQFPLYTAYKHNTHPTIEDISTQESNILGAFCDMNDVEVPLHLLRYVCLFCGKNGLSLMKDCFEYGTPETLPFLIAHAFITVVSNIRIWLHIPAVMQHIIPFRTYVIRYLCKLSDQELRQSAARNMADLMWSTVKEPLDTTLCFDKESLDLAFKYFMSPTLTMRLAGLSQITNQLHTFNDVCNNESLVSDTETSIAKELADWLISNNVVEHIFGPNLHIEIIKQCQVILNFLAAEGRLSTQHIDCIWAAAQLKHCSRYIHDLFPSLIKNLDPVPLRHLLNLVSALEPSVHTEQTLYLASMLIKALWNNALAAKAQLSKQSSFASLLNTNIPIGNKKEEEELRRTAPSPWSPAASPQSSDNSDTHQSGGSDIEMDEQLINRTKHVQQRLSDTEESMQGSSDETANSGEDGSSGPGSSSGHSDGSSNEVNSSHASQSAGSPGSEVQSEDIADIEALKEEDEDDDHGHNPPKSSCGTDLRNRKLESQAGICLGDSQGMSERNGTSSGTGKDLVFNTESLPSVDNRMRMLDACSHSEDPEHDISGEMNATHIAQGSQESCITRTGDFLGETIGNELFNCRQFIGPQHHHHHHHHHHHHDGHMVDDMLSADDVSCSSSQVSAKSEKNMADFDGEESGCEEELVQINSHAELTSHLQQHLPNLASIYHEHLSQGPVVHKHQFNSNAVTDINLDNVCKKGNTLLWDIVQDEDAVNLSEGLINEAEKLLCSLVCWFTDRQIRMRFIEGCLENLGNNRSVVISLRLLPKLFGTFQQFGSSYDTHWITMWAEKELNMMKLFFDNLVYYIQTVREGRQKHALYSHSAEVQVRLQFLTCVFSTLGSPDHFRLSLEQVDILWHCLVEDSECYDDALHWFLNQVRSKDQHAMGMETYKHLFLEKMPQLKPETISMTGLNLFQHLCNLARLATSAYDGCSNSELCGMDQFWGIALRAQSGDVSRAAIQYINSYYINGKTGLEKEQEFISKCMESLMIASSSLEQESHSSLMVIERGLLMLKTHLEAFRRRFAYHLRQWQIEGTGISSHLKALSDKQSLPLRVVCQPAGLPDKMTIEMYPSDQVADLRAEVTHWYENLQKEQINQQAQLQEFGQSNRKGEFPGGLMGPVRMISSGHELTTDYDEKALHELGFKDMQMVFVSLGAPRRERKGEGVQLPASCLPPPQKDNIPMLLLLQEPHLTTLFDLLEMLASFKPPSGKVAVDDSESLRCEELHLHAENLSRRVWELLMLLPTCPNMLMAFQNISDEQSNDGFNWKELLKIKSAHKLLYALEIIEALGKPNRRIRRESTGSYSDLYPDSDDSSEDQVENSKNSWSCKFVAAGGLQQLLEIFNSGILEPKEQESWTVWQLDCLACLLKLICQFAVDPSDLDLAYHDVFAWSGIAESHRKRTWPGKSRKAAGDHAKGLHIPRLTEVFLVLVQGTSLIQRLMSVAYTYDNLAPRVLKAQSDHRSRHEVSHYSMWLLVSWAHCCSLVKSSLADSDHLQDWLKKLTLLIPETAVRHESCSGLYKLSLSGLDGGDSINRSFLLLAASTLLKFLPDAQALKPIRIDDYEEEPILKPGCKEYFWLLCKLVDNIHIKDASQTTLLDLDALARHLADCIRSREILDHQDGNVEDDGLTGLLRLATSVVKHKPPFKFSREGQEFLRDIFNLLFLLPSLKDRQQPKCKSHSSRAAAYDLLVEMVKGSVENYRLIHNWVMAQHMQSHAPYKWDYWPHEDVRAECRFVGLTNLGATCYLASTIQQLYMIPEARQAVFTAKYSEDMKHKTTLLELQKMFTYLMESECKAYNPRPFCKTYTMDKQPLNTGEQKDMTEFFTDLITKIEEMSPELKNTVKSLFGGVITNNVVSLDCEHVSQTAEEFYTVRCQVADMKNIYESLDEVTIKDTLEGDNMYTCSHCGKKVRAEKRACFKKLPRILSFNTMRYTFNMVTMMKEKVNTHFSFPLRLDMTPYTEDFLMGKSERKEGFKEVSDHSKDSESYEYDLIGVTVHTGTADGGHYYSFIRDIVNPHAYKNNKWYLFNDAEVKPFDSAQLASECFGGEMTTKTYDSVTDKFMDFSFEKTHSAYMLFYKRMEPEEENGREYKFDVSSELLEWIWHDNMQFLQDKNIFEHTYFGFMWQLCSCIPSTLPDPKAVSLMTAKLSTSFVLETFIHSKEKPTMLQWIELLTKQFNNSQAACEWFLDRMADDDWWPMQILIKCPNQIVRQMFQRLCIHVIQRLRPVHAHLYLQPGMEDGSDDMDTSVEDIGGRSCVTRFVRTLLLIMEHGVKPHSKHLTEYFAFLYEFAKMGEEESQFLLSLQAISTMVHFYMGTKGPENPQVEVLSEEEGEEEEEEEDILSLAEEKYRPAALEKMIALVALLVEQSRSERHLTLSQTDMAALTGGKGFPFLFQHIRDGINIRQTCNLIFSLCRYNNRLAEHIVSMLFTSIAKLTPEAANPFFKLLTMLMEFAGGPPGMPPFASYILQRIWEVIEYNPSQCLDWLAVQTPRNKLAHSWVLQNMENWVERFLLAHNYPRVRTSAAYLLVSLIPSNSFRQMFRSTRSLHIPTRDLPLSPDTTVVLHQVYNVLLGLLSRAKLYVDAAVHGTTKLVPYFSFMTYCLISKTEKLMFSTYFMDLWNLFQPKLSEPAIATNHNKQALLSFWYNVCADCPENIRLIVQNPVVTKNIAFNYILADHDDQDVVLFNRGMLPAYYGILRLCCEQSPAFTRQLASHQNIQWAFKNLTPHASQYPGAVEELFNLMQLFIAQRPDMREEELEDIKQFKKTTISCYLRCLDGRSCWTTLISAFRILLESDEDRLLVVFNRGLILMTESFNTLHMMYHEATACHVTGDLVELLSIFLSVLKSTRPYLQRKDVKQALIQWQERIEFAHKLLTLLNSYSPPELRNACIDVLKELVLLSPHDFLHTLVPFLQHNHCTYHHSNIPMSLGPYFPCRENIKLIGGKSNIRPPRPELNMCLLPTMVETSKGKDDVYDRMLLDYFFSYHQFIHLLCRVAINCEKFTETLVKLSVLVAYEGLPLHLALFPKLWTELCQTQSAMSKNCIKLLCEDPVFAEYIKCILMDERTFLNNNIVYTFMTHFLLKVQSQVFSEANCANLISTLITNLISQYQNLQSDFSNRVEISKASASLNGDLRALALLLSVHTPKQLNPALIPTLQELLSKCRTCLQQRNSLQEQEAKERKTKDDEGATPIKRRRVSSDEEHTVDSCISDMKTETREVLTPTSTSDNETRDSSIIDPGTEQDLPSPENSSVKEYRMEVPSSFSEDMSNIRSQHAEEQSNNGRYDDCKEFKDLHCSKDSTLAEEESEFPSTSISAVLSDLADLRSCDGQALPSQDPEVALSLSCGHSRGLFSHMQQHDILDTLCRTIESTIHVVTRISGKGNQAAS

COc1cccc(CN(C)C(=O)CCl)c1
inactive: USP34 0.0183 | USP36 -0.187 | USP38 0.0437 | USP39 0.0189 | USP4 -0.4
